tested on: Vero E6 infected with SARS-CoV-2; experiment: inhibition of SARS-CoV-2 cytopathic effect; higher = more antiviral protection, active = above 15; conditions: 100 nM; 48 h

Row | SMILES | inhibition of SARS-CoV-2 cytopathic effect
1 | C[C@@H](N)[C@H]1CC[C@H](C(=O)Nc2ccncc2)CC1 | -2.01% (inactive)
2 | CC(CCc1ccc(O)cc1)NCC(O)c1ccc(O)cc1 (stereo not drawn) [ractopamine] | -1.47% (inactive)
3 | Cc1ccc(C)c([C@H](O)CNC(C)C)c1 [benzenemethanol,-2,5-dimethyl-[[(1-methylethyl)amino]methyl]] | 0.03% (inactive)
4 | CC(C)c1cc(-c2ccc(F)c3ccccc23)nc(N)n1 | -1.61% (inactive)
5 | Clc1cccc(-n2nnnc2NCc2ccccc2Oc2ccccn2)c1Cl | -3.85% (inactive)
6 | CC(=O)Oc1ccc(C(c2ccc(OC(C)=O)cc2)c2ccccn2)cc1 [bisacodyl] | -2.25% (inactive)
7 | Clc1ccc(CO/N=C(\Cn2ccnc2)c2ccc(Cl)cc2Cl)c(Cl)c1 [oxiconazole] | 1.05% (inactive)
8 | O=C1C=C2C=C[C@@H]3C[C@@]2(O1)[C@H]1CCCCN31 [securinine] | 2.11% (inactive)
9 | CC[C@H](C)n1cc(C)c2c(C(=O)NCc3c(C)cc(C)[nH]c3=O)cc(-c3ccc(N4CCNCC4)nc3)cc21 | 2.26% (inactive)
10 | c1ccc2c(c1)CCCc1cc(NCCN3CCOCC3)nnc1-2 | 1.8% (inactive)
11 | CNC1CC(N)C(O)C(OC2OC(CO)C(O)C3OC4(OC(C(N)CO)C(O)C(O)C4O)OC23)C1O (stereo not drawn) [Hygromycin B] | -0.49% (inactive)
12 | Oc1cc(O)cc(/C=C/c2ccc(O)c(O)c2)c1 [piceatannol] | -0.97% (inactive)
13 | CC(C)(O)c1ccn2c(-c3ccc(F)c(-c4ccc(F)cc4C#N)c3)cnc2c1F | 0.5% (inactive)
14 | CCN(CC)CCOC(=O)C(c1ccccc1)C1CCCCC1 (stereo not drawn) [drofenine] | -1.61% (inactive)
15 | C[C@](O)(COc1ccc(C#N)cc1)C(=O)Nc1ccc(C#N)c(C(F)(F)F)c1 [ostarine] | 1.02% (inactive)
16 | CCCN1C[C@H](CSC)C[C@@H]2c3cccc4[nH]cc(c34)C[C@H]21 [pergolide] | 0.68% (inactive)
17 | Nc1ccc2ncnc(NCCc3ccc(Oc4ccccc4)cc3)c2c1 | -1.53% (inactive)
18 | CC(C)Oc1ccc(Cc2ccc(NC3=NCCN3)cc2)cc1 | 2.45% (inactive)
19 | CC[C@@H](C(N)=O)N1CCCC1=O [levetiracetam] | 0.01% (inactive)
20 | CCCCn1c(-c2ccccc2)nc(-c2ccccc2)c1CN(Cc1ccc2c(c1)OCO2)Cc1ccc2c(c1)OCO2 | -0.2% (inactive)
21 | CN1C(=O)/C(=C2/C(=O)Nc3ccccc32)c2ccccc21 [meisoindigo] | -2.28% (inactive)
22 | CC(C)Nc1cc(-c2c[nH]c(C(=O)N[C@H](CO)c3cccc(Cl)c3)c2)c(Cl)cn1 | -2.23% (inactive)
23 | O=C1NC(c2ccccc2)(c2ccccc2)C(=O)N1COP(=O)(O)O [fosphenytoin] | 13.5% (inactive)
24 | CCCS(=O)(=O)Nc1ccc(F)c(C(=O)c2c[nH]c3ncc(Cl)cc23)c1F | -0.45% (inactive)
25 | CC(C)C[C@@H](NC(=O)[C@H](Cc1ccccc1)NC(=O)CNC(=O)[C@@H](C)NC(=O)[C@@H](N)Cc1ccc(O)cc1)C(=O)O | 1.72% (inactive)
26 | [I-].[K+] [potassium-iodide] | -1.59% (inactive)
27 | CC(C)Cc1ccc([C@@H](C)C(=O)NS(C)(=O)=O)cc1 [reparixin] | 3.66% (inactive)
28 | O=[N+]([O-])O[C@@H]1CO[C@H]2[C@@H]1OC[C@@H]2O [isosorbide-mononitrate] | -1.7% (inactive)

Reference: the supplement of paper PMC13380429
